Laboratory results reported in PubChem BioAssay (EPA / NIEHS).
Records with an inconclusive call do not appear. Some compounds were tested as several samples or in several runs, with calls that do not always agree. Activity calls are given as the source filed them. The calls were made as follows, unless noted: active = hit-call score of the fitted dose curve at least 0.9, where 1 is the maximum; inconclusive = response in the unintended direction; inactive = score below 0.9.

Columns and labels:
[1] = test system: Sodium/Iodide Symporter (NIS), SLC5A5 (gene 6528); assay: CPHEA_Stoker_NIS_Inhibition_RAIU: CPHEA's Radioactive Iodide Uptake (RAIU) Assay for Sodium/Iodide Symporter (NIS) Inhibition, Stoker and Laws Labs (AID 2283841)
Procedure, shortened: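 Iodide uptake through human NIS is measured in an engineered HEK293T line. Cells take up 125I (329pM final) for 2 hours at room temperature alongside chemicals at 0.001–100uM. Retained radioactivity is counted, and the signal is expressed against DMSO controls.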

[2] = CPHEA_Stoker_NIS_Cytotoxicity: Cytotoxicity Assessment for CPHEA's Radioactive Iodide Uptake (RAIU) Assay for Sodium/Iodide Symporter (NIS) Inhibition, Stoker and Laws Labs (AID 2283897);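 as to AC50: active means loss of ATP signal versus DMSO meaning cytotoxicity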
Procedure, shortened: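 ATP luminescence (Cell Titer Glo) measured viability, with loss of signal normalized to DMSO controls. Cells: hNIS-HEK293T-EPA, seeded 40 hours prior. Dosing: 0.001–100uM, 2 hours, room temperature, uptake buffer pH 7.4.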

[3] = target: human Thyroid hormone Receptor beta (TRb), THRB (gene 7068) (UniProt P10828); assay: ATG_hTRb_XSP2: Attagene TRANS-FACTORIAL Multi-Species (XSP2) HepG2 Assay for human Thyroid hormone Receptor beta (TRb) (AID 2283840);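 also: actives raise reporter mRNA so potency reflects agonist-like gain of signal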
Procedure, shortened: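 Transient transfection of human HepG2 with multi-species NR-Gal4/GAL4-UAS reporter constructs; 24 h compound treatment; RNA isolation, reverse transcription, PCR and HpaI digest; capillary electrophoresis of labeled fragments; activity fitted upward versus DMSO.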

[4] = target: PGR (gene 5241) (UniProt P06401); assay: TOX21_PR_BLA_Followup_Antagonist_ratio: Tox21 HEK293 Progesterone Receptor (PR) Antagonism Beta-lactamase Follow-Up Assay, Ratio (AID 2283934)
Procedure, shortened: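 HEK293T PR-UAS-bla, 2% CS-FBS; 6 hr plating, then cpd + R5020 (1 nM final), 16 hr 37C/5% CO2. B/G FRET substrate 2 h RT. Ratio ch2/ch1 vs DMSO; CellTiter-Glo viability multiplexed, autofluorescence checked.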

[5] = target: PGR (gene 5241) (UniProt P06401); assay: TOX21_PR_LUC_Followup_Antagonist: Tox21 HEK293 Progesterone Receptor (PR) Antagonism Luciferase Follow-Up Assay (AID 2283938);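 also: curve fitted upward as signal gain over DMSO baseline despite antagonist label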
Procedure, shortened: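 Cells are grown 5 days in charcoal-stripped-FBS assay medium, plated, left 5 h, then dosed with compound and incubated 16 h. ONE-Glo reagent is added and luminescence read after 30 min.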

[6] = TOX21_PR_BLA_Followup_Agonist_viability: Viability Assessment in the Tox21 HEK293 Progesterone Receptor (PR) Agonism Beta-lactamase Follow-Up Assay (AID 2283935);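 also: cells exposed to compound for 16 hr at 37 °C; signal loss means lower viability so actives are cytotoxic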
Procedure, shortened: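 HEK293T PR-UAS-bla, 3,000 cells/well, 2% CS-FBS; 6 hr pre-incubation; cpd in DMSO, 16 hr 37C; LiveBLAzer 2 hr RT, then CellTiter-Glo 30 min RT, luminescence. Decrease = lost viability.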

[7] = TOX21_PR_BLA_Followup_Antagonist_viability: Viability Assessment in the Tox21 HEK293 Progesterone Receptor (PR) Antagonism Beta-lactamase Follow-Up Assay (AID 2283936);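 also: hits lower the luminescence signal meaning cytotoxicity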
Procedure, shortened: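 PR-UAS-bla HEK293T cells (3,000/well, 2% charcoal-stripped FBS) given compound plus R5020 agonist, 16 h at 37C. CellTiter-Glo added after bla read, 30 min at room temperature; luminescence loss indicates cytotoxicity.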

[8] = CEETOX_H295R_11DCORT_noMTC: CeeTox H295R High-throughput Steroidogenesis Assay for 11-Deoxycortisol (11DCORT), maximum tolerated concentration (MTC) filtered results only (AID 2283911; active = hit-call score of the fitted dose curve at least 0.9, where 1 is the maximum; inactive = score below 0.9); conditions: actives raise or lower the signal
Procedure, shortened: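 Steroidogenesis was stimulated in H295R cells with 10 uM forskolin for 48 h before a 48 h chemical exposure. Secreted 11-deoxycortisol was measured by tandem mass spectrometry and fitted bidirectionally against DMSO controls.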

[9] = CEETOX_H295R_OHPREG_noMTC: CeeTox H295R High-throughput Steroidogenesis Assay for OH-Pregnenolone (OHPREG), maximum tolerated concentration (MTC) filtered results only (AID 2283912; active = hit-call score of the fitted dose curve at least 0.9, where 1 is the maximum; inactive = score below 0.9); conditions: actives raise or lower the signal
Procedure, shortened: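 Steroidogenesis in H295R cells (OECD 456, modified): after 48 h forskolin priming and 48 h chemical treatment, secreted 17alpha-hydroxypregnenolone is measured by HPLC-MS/MS. Activity is fitted in both directions against DMSO; concentrations are not filtered by MTT-based MTC.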

[10] = CEETOX_H295R_OHPROG_noMTC: CeeTox H295R High-throughput Steroidogenesis Assay for OH-Progesterone (OHPROG), maximum tolerated concentration (MTC) filtered results only (AID 2283914; active = hit-call score of the fitted dose curve at least 0.9, where 1 is the maximum; inactive = score below 0.9); conditions: actives raise or lower the signal
Procedure, shortened: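 Forskolin 10 uM, 48 h prestim → test cmpd in DMSO (0.1% final), 48 h → medium MTBE extraction → LC-MS/MS quant of 17alpha-OH-progesterone. Bidirectional fit vs DMSO; no MTT-based MTC filtering.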

[11] = CEETOX_H295R_CORTISOL_noMTC: CeeTox H295R High-throughput Steroidogenesis Assay for Cortisol, maximum tolerated concentration (MTC) filtered results only (AID 2283916; active = hit-call score of the fitted dose curve at least 0.9, where 1 is the maximum; inactive = score below 0.9); conditions: actives raise or lower the signal
Procedure, shortened: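 Cortisol secretion measured by LC-MS/MS after 48 h chemical treatment (final 0.1% DMSO) of forskolin-primed (10 uM, 48 h) H295R cells; gain or loss fitted relative to DMSO, without maximum-tolerated-concentration filtering.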

[12] = CEETOX_H295R_CORTIC_noMTC: CeeTox H295R High-throughput Steroidogenesis Assay for Corticosterone (CORTIC), maximum tolerated concentration (MTC) filtered results only (AID 2283917; active = hit-call score of the fitted dose curve at least 0.9, where 1 is the maximum; inactive = score below 0.9); conditions: actives raise or lower the signal
Procedure, shortened: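 Following OECD 456 with minor changes, H295R cultures received 10 uM forskolin for 48 h, then test chemical at 0.1% DMSO for 48 h. Media steroids were extracted and measured by LC-MS/MS.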

[13] = CEETOX_H295R_DOC_noMTC: CeeTox H295R High-throughput Steroidogenesis Assay for DOC, maximum tolerated concentration (MTC) filtered results only (AID 2283918; active = hit-call score of the fitted dose curve at least 0.9, where 1 is the maximum; inactive = score below 0.9); conditions: actives raise or lower the signal
Procedure, shortened: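 11-Deoxycorticosterone secreted by human adrenal H295R cells quantified by HPLC-MS/MS after 48 h chemical exposure (0.1% DMSO), following 48 h 10 uM forskolin prestimulation. Concentrations not filtered by MTT-derived MTC; bidirectional fitting.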

[14] = CEETOX_H295R_PROG_noMTC: CeeTox H295R High-throughput Steroidogenesis Assay for Progesterone (PROG), maximum tolerated concentration (MTC) filtered results only (AID 2283920; active = hit-call score of the fitted dose curve at least 0.9, where 1 is the maximum; inactive = score below 0.9); conditions: actives raise or lower the signal
Procedure, shortened: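 H295R cells; forskolin 10 uM x 48 h prestim; test cpd 48 h, 0.1% DMSO final; media progesterone via LC-MS/MS; bidirectional fit vs DMSO; no MTT-based MTC filter applied.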

PGR (gene 5241), sequence (P06401 whole entry, looked up): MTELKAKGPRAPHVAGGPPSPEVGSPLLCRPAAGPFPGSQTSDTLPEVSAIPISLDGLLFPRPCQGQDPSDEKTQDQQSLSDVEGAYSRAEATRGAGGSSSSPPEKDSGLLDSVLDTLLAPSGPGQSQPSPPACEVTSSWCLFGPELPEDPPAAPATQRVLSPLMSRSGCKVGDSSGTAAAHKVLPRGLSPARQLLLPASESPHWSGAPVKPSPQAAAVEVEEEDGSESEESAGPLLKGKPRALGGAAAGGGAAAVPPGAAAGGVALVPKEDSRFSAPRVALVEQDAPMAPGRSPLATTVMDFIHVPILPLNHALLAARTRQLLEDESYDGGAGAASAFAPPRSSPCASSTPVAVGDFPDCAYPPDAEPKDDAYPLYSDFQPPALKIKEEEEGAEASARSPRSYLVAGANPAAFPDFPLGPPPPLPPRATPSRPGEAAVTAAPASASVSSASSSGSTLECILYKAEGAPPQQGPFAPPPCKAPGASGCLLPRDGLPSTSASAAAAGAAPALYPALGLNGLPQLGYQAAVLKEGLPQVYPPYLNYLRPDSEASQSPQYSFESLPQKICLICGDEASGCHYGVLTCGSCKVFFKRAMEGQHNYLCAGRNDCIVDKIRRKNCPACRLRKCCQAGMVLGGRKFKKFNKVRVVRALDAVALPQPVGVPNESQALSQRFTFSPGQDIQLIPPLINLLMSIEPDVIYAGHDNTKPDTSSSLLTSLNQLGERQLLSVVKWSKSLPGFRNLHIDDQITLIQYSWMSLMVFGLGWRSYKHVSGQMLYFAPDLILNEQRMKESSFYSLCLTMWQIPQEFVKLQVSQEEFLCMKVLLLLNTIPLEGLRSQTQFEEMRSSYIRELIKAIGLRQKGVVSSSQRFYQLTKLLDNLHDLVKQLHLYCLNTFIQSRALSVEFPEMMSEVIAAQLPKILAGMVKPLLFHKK
human Thyroid hormone Receptor beta (TRb), THRB (gene 7068), sequence (P10828 whole entry, looked up, the tested form may be a part): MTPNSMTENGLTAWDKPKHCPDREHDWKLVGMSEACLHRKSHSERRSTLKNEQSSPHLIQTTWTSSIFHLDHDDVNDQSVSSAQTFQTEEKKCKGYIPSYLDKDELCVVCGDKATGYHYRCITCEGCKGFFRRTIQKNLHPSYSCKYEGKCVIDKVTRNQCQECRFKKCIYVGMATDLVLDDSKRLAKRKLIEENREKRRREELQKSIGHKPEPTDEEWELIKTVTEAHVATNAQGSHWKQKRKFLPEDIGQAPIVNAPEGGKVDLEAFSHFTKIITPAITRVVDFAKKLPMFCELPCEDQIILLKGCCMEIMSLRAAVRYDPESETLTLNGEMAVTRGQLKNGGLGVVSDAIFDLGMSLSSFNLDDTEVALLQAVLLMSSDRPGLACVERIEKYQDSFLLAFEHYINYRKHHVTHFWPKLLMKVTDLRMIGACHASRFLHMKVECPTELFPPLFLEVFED

Which results are given for `Oc1c(Br)cc(Br)cc1Br`?
outcome [1]: inactive; outcome [2]: inactive

Which results are given for `O=C(NC(=O)c1c(F)cccc1F)Nc1cc(Cl)c(OC(F)(F)C(F)C(F)(F)F)cc1Cl` (configuration not stated)?
outcome [1]: inactive; outcome [2]: inactive

Which results are given for `O=C(O)C1(c2ccc3c(c2)OC[C@H](Cc2ccc(-c4ccccc4)cc2)[C@H]3O)CCCC1`?
outcome [1]: inactive; outcome [2]: inactive

Which outcome [1] does the source give for `CC(C)=CC1C(C(=O)OCc2cccc(Oc3ccccc3)c2)C1(C)C` (configuration not stated) here?
Its outcome is “inactive”.

What about the outcome [2] of the same compound?
The outcome was “inactive”.

Which outcome [1] does the source give for `Cc1cc(Cl)ccc1OC(C)C(=O)O` (configuration not stated) here?
Its outcome is “inactive”.

For `CC(O)(CS(=O)(=O)c1ccc(F)cc1)C(=O)Nc1ccc(C#N)c(C(F)(F)F)c1` (configuration not stated), which AC50 [3] is on record?
The AC50 was 155 µM (active).

And the outcome [3]?
Its outcome is “inactive”.

What about the AC50 [1] of the same compound?
Its AC50 is 9.92 µM (active).

What about the AC50 [2] of the same compound?
The AC50 was 88.7 µM (active).

What about the AC50 [4] of the same compound?
Its AC50 is 5.64 µM (active).

What about the AC50 [5] of the same compound?
The AC50 was 6.97 µM (active).

Which outcome [1] does the source give for `CC1(C)[C@H](C(=O)O[C@H](C#N)c2cccc(Oc3ccccc3)c2)[C@@H]1/C=C(\Cl)C(F)(F)F` here?
Its outcome is “inactive”.

Which outcome [1] does the source give for `O=[N+]([O-])c1ccccc1O` here?
Its outcome is “inactive”.

What about the outcome [2] of the same compound?
The outcome was “inactive”.

For `CCOc1ccc(N)cc1`, which outcome [1] is on record?
The outcome was “inactive”.

And the outcome [2]?
The outcome was “inactive”.

Which AC50 [1] does the source give for `CCC[CH2][Sn]([Cl])([Cl])[CH2]CCC` here?
The AC50 was 3.24 µM (active).

And the outcome [2]?
The outcome was “inactive”.

Which outcome [3] does the source give for `COCCl` here?
The outcome was “inactive”.

With `[Cl][Sn]([c]1ccccc1)([c]1ccccc1)[c]1ccccc1` as the compound, how does the AC50 [3] read?
The AC50 was 0.558 µM (active).

What does the source list for `Oc1cc(Cl)c(Cl)cc1Cl`?
outcome [3]: inactive; outcome [1]: inactive; outcome [2]: inactive

Which outcome [3] does the source give for `O=c1oc2ccccc2c(O)c1C(CC(O)c1ccc(-c2ccc(Br)cc2)cc1)c1ccccc1` (configuration not stated) here?
The outcome was “inactive”.

With `O=C1c2ccccc2C(=O)C1C(=O)C(c1ccccc1)c1ccc(Cl)cc1` (configuration not stated) as the compound, how does the outcome [1] read?
The outcome was “inactive”.

And the outcome [2]?
Its outcome is “inactive”.

What does the source list for `CCCCCCCCCCCCc1cccc(S(=O)(=O)O)c1`?
outcome [1]: inactive; outcome [2]: inactive

With `CCC[CH2][Sn]([CH2]CCC)([CH2]CCC)[CH2]CCC` as the compound, how does the outcome [1] read?
The outcome was “inactive”.

And the outcome [2]?
Its outcome is “inactive”.

With `C=CC(Cl)CCl` (configuration not stated) as the compound, how does the outcome [1] read?
The outcome was “inactive”.

What about the outcome [2] of the same compound?
Its outcome is “inactive”.

Which outcome [1] does the source give for `O=S1OC[C@@H]2[C@H](CO1)[C@]1(Cl)C(Cl)=C(Cl)[C@@]2(Cl)C1(Cl)Cl` (some centres not stated) here?
Its outcome is “inactive”.

What about the outcome [2] of the same compound?
Its outcome is “inactive”.

For `CCOP(=S)(OCC)O/N=C(\C#N)c1ccccc1`, which outcome [3] is on record?
The outcome was “inactive”.

And the outcome [1]?
The outcome was “inactive”.

What about the outcome [2] of the same compound?
The outcome was “inactive”.

With `CCCCCCCCCCCCOS(=O)(=O)O` as the compound, how does the outcome [1] read?
The outcome was “inactive”.

What about the outcome [2] of the same compound?
Its outcome is “inactive”.

For `CC(=Cc1ccccc1)[N+](=O)[O-]`, which outcome [1] is on record?
Its outcome is “inactive”.

And the outcome [2]?
Its outcome is “inactive”.

For `CCCSP(=S)(OCC)Oc1ccc(SC)cc1` (configuration not stated), which outcome [1] is on record?
The outcome was “inactive”.

What about the outcome [2] of the same compound?
The outcome was “inactive”.

What about the outcome [4] of the same compound?
The outcome was “inactive”.

What about the outcome [6] of the same compound?
Its outcome is “inactive”.

And the outcome [7]?
Its outcome is “inactive”.

And the outcome [5]?
The outcome was “inactive”.

Which AC50 [4] does the source give for `CCCSP(=S)(OCC)Oc1ccc(Cl)cc1Cl` (configuration not stated) here?
The AC50 was 22.6 µM (active).

And the outcome [6]?
Its outcome is “inactive”.

What about the outcome [7] of the same compound?
The outcome was “inactive”.

And the AC50 [5]?
Its AC50 is 24.3 µM (active).

Which results are given for `OC[P+](CO)(CO)CO`?
AC50 [8]: 6.54 µM (active); AC50 [9]: 6.42 µM (active); AC50 [10]: 3.48 µM (active); AC50 [11]: 4.63 µM (active); AC50 [12]: 3.54 µM (active); AC50 [13]: 12.3 µM (active); AC50 [14]: 2.5 µM (active)
